Measured values as given in PubChem BioAssay (Tox21).
Records with an inconclusive call do not appear. The source made the active and inactive calls. Unless noted, calls follow the shape of the dose curve; as a rule, active = well fitted curve in the direction sought with a large enough effect in the repeat runs; inconclusive = weak or mixed curves; inactive = no such curve, though single readings can be large; an effect the other way counts as inactive or inconclusive.

Assays:
[1] = qHTS assay to identify small molecule agonists of the NFkB signaling pathway - cell viability counter screen (AID 1159515; calls by dose curve; also: series mostly up to about 61 µM; nearly all actives have a fitted effect of over 55% in size)
In short: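 Parallel cytotoxicity counter screen in ME-180 cells carrying an NFkB-response-element beta-lactamase reporter, 2,000 cells/well. Compound exposure lasted 5 hr at 37 C, 5% CO2. Cell viability was quantified by CellTiter-Glo luminescence.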

[2] = qHTS assay to identify small molecule agonists of the endoplasmic reticulum stress response signaling pathway (AID 1159516; active = well fitted activation curve with a large enough effect in the signal ratio in the repeat runs, not every such curve was filed as active; the % refers to the signal ratio)
In short: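 Using a HeLa line with an ESRE-driven beta-lactamase gene, agonist activity was measured by FRET substrate fluorescence (460 and 530 nm emission) after cells were treated with compounds for 5 hr at 37 C and 5% CO2.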

[3] = qHTS assay to identify small molecule agonists of the endoplasmic reticulum stress response signaling pathway - cell viability counter screen (AID 1159517; calls by dose curve;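 also: HeLa cells carrying an ER stress response element beta-lactamase reporter; series mostly up to about 61 µM; nearly all actives have a fitted effect of over 50% in size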)
In short: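 Steps: seed 1,500 ESRE-bla HeLa cells per well; incubate overnight at 37 C, 5% CO2; add compounds in DMSO for 5 hr; run FRET substrate 2 hr RT; add CellTiter-Glo, wait 30 min, read luminescence.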

[4] = qHTS assay to identify small molecule antagonists of the retinoid-related orphan receptor gamma (ROR-gamma) signaling pathway - cell viability counter screen (AID 1159520); also: nearly all actives have a fitted effect of over 50% in size
In short: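 Tet-on ROR gamma CHO cells were given compounds for 2 hr, then doxycycline hyclate at 1 uM final, and incubated 16 hr at 37 C. Viability was measured as ATP content by CellTiter-Glo luminescence.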

[5] = molecular target: Nuclear receptor ROR-gamma (Homo sapiens) (UniProt P51449); test: qHTS assay to identify small molecule antagonists of the retinoid-related orphan receptor gamma (ROR-gamma) signaling pathway (AID 1159521; also: nearly all actives have a fitted effect of over 50% in size; also: potency is read from the fitted curve at half-maximal effect)
In short: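 Test compounds were applied to Tet-on RORγ CHO cells 2 h ahead of doxycycline hyclate (1 uM final). Luciferase reporter activity was quantified by luminescence after 16 h at 37 C and 5% CO2.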

[6] = qHTS assay to identify small molecule agonists of the AP-1 signaling pathway - cell viability counter screen (AID 1159525; calls by dose curve; also: nearly all actives have a fitted effect of over 55% in size)
In short: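 Same-well cytotoxicity counter screen of the Tox21 10K library in ME-180 cells. The readout is ATP-dependent luminescence after 5 h compound treatment. Data are normalised to DMSO and tetra n-octyl ammonium bromide controls.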

[7] = qHTS assay to identify small molecule agonists of the AP-1 signaling pathway (AID 1159526; calls by dose curve; also: potency is read from the fitted curve at half-maximal effect)
[8] = qHTS assay to identify small molecule agonists of the RXR signaling pathway - cell viability counter screen (AID 1159529); also: series mostly up to about 77 µM; nearly all actives have a fitted effect of over 50% in size
In short: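 Compounds dissolved in DMSO were pinned onto HEK 293T cells carrying a beta-lactamase reporter under RXR-alpha control and incubated 16 hr. Cytotoxicity was then quantified by CellTiter-Glo luminescence.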

[9] = qHTS assay to identify small molecule antagonists of the retinoid acid receptor (RAR) signaling pathway - cell viability counter screen (AID 1159551); also: nearly all actives have a fitted effect of over 35% in size
In short: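 ATP-based viability, C3RL4 cells, 6 h at 37 C with 1 uM final retinol co-added after compound; luminescence read 30 min post CellTiter-Glo, RT.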

[10] = qHTS assay to identify small molecule antagonists of the retinoic acid receptor (RAR) signaling pathway (AID 1159552; also: nearly all actives have a fitted effect of over 50% in size)
In short: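 Test chemicals and DMSO controls were pin-transferred onto C3RL4 cells a day after seeding; retinol (1 uM final) followed at once. Luminescent reporter output was quantified after 6 hr of co-incubation and 30 min with detection reagent.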

[11] = qHTS assay to identify small molecule agonists of the retinoic acid receptor (RAR) signaling pathway (AID 1159553)
In short: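 Quantitative high-throughput format: the Tox21 10K library was tested on C3RL4 RARE-luciferase cells for 6 hr at 37 C and 5% CO2, with luminescence measured after a 30 min room-temperature reagent step.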

[12] = molecular target: Luciferin 4-monooxygenase (Photinus pyralis) (UniProt P08659); test: qHTS assay to identify small molecule inhibitors of firefly luciferase (AID 1224835); also: series mostly up to about 120 µM; nearly all actives have a fitted effect of over 25% in size
Sequence of Luciferin 4-monooxygenase (Photinus pyralis) (P08659 whole entry, looked up): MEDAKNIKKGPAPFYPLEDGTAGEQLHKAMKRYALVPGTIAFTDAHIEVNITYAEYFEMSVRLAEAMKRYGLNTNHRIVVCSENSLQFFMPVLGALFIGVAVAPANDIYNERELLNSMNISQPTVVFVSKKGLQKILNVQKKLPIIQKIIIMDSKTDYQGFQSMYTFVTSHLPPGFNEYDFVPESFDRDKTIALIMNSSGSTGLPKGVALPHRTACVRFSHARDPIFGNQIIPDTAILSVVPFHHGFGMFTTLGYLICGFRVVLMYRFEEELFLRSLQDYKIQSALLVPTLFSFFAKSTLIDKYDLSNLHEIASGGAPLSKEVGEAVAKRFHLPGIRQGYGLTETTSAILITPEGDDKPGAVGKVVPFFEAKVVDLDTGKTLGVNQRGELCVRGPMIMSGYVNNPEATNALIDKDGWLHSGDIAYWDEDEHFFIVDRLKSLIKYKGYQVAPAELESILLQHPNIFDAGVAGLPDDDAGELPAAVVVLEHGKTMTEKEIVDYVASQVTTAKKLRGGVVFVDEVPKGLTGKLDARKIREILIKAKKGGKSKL
In short: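 Biochemical qHTS: compounds run as interplate titrations against purified firefly enzyme, with D-luciferin and ATP each at its KM concentration. Light output recorded by CCD imaging.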

[13] = molecular target: Retinoic acid receptor RXR-alpha (Homo sapiens) (UniProt P19793); test: qHTS assay to identify small molecule agonists of the RXR signaling pathway (AID 1159527; calls by dose curve; also: nearly all actives have a fitted effect of over 35% in size)
Sequence of Retinoic acid receptor RXR-alpha (Homo sapiens) (P19793 whole entry, looked up): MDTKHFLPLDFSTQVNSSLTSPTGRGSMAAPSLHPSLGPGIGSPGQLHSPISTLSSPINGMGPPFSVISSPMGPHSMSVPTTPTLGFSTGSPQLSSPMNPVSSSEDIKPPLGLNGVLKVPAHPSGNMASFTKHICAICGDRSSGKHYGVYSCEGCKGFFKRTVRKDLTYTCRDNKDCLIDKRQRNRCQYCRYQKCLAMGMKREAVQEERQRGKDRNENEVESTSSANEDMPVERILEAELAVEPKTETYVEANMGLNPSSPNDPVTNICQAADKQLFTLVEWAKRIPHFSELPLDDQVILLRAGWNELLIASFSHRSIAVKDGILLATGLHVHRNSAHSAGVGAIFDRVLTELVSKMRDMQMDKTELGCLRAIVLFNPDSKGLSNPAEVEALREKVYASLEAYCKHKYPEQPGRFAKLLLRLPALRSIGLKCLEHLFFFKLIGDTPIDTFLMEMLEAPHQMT
In short: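 Using 9-cis retinoic acid as the reference agonist, chemicals were tested in HEK 293T cells […] for 16 hr; substrate loading lasted 2 hr at room temperature.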

[14] = qHTS assay to identify small molecule antagonists of the estrogen related receptor (ERR) signaling pathway from Tox21 library - cell viability counter screen (AID 1224834); also: nearly all actives have a fitted effect of over 30% in size
In short: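 Compounds in DMSO were pinned onto ERR cells that had been incubated for 6 h, and the plates were held at 37 C for 17.5 h. CellTiter-Fluor reagent was then added and fluorescence was measured after 30 min.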

[15] = qHTS assay to identify small molecule agonists of the constitutive androstane receptor (CAR) signaling pathway - cell viability counter screen (AID 1224836); also: series mostly up to about 92 µM; nearly all actives have a fitted effect of over 45% in size
In short: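 23 h treatment, 37 C, 5% CO2. Cell line: HepG2 stably expressing hCAR with a CYP2B6-2.2kb construct. Co-treatment: PK11195, 0.75 uM final. Read-out: CellTiter-Fluor fluorescence intensity.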

Measured: Potency

Nc1ccc(C(=O)N2CC3CC(CN(Cc4ccccc4)C3)C2)cc1
not listed: [13] | [14] | [15]
inactive: all other assays above

C1CCC2OC2C1 (stereo not drawn)
not listed: [8]
inactive: all other assays above

CCCCCCCCCCCCCCCC(=O)OC/C=C(C)/C=C/C=C(C)/C=C/C1=C(C)CCCC1(C)C
not listed: [13] | [15]
inactive: all other assays above

CC(=O)/C(C)=C/C1C(C)=CCCC1(C)C (stereo not drawn)
not listed: [13]
inactive: all other assays above

CCOC(=O)C1=NN(c2ccccc2)C(=O)C1
not listed: [8] | [15]
inactive: all other assays above

CCCCCCCCC(CO)CCCCCC (stereo not drawn)
not listed: [9] | [14] | [15]
inactive: all other assays above

CC(=O)OCCc1ccccc1
not listed: [13]
inactive: all other assays above

O=C(Cl)c1ccc([N+](=O)[O-])cc1
not listed: [8]
inactive: all other assays above

COCCCCCCCCOCCC[Si](C)(O[Si](C)(C)C)O[Si](C)(C)C
active: [5] 17.2 µM
not listed: [10] | [11] | [14] | [15]
inactive: all other assays above

CCCCCCCCN(C)C
not listed: [13] | [15]
inactive: all other assays above

N=C(N=C(N)N)N1CCOCC1
not listed: [8] | [14]
inactive: all other assays above

NC(=S)N/N=C/c1cccnc1
not listed: [13] | [14]
inactive: all other assays above

O=C(Cl)c1c(Cl)cccc1Cl
not listed: [13]
inactive: all other assays above

SC1CCCC1
not listed: [13]
inactive: all other assays above

CNCC[C@@H](Oc1ccccc1C)c1ccccc1
active: [7] 21.3 µM
not listed: [8] | [10]
inactive: all other assays above

CC(O)C1CCCCC1 (stereo not drawn)
not listed: [10] | [13] | [15]
inactive: all other assays above

COC(=O)CSc1cc(N=c2sc(=O)n3n2CCCC3)c(F)cc1Cl
not listed: [8] | [10] | [11]
inactive: all other assays above

CCOc1nc2cccc(C(=O)O)c2n1Cc1ccc(-c2ccccc2-c2nn[nH]n2)cc1
not listed: [13]
inactive: all other assays above

O=C(O)c1cccc(N(Cc2cccnc2)c2ccc(OC(F)F)c(OC(F)F)c2)c1
active: [5] 30.6 µM
not listed: [13] | [14]
inactive: all other assays above
